Sampled rows, rich in hits. Any-hit rate of the full collection: about 2.4%.
PfM18AAP inh-1 = PfM18AAP enzyme inhibition | recombinant PfM18AAP, H-Glu-NHMec fluorogenic cleavage | AID 1822 | actives 1.2% (n = 290,000) | inhibition, % at 7.35 µM;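 active means inhibition above the campaign mean inhibition over all tested compounds plus 3 SD, cut at about 28% in these data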;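 further: 0% = plate median of test compound wells and 100% = 2 mM ZnCl2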
PABP polyA inh = PABP-poly(A) binding inhibition | inhibition, % at 35 µM | actives 1% (n = 290,000) | P11940 | PABP-poly(A) RNA binding, fluorescence polarization | AID 2014;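 further: calls also rest on retests at 20 µM and on dose response follow-up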
eIF4H inh = inhibitors of RNA binding by human eIF4H. actives 0.94% (n = 290,000). eIF4H fluorescence polarization binding assay. inhibition, % at 35 µM. Q15056;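 further: calls also rest on retests at 20 µM and on dose response follow-up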
eIF4E-4G inh = blocks eIF4E binding to eIF4G | inhibition, % at 21.7 µM | TR-FRET eIF4E-eIF4GI(517-606) binding, 2 h | P63073+Q04637 | actives 0.37% (n = 220,000);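 active means inhibition above about 30%, limit read from the data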;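 further: 0% = full FRET control wells and 100% = background wells lacking eIF4GI fragment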
MLLE-PAM2 inh = blocks PAM2 peptide binding to the PABP1 MLLE domain; actives 0.36% (n = 360,000); AID 588489; GST-MLLE / FITC-PAM2 fluorescence polarization; inhibition, % at 20 µM; in the data active means inhibition above about 35%, passing the limit was not always enough;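 further: plate controls were DMSO wells with GST-MLLE for no effect and wells lacking GST-MLLE protein for full effect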
PERK inh = blocks human PERK kinase | CHO PERK-DD fusion, SEAP luminescence translation reporter | inhibition, % at 5.6 µM | Q9NZJ5 | AID 1416 | actives 0.17% (n = 220,000);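 active means inhibition above the mean inhibition of all tested compounds plus 3 SD, set separately per screening campaign, cut at about 2.9% in these data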;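 further: PERK kinase domain activated by AP20187 dimerizer at 100 nM; 0% = DMSO with dimerizer and 100% = rapamycin at 8.4 µM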
PfM18AAP inh-2 = confirmation of Plasmodium falciparum M18 aspartyl aminopeptidase inhibitors | shares compounds with PfM18AAP inh-1 | recombinant PfM18AAP, H-Glu-NHMec fluorogenic cleavage | inhibition, % at 7.35 µM | actives 28% (n = 2,400) | AID 2170;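 active means mean inhibition over replicate wells above the hit cutoff set for the earlier primary screen, cut at about 29% in these data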;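 further: 0% = median of test compound wells and 100% = 2 mM ZnCl2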
CTSL1 counter = Cathepsin L (human) inhibition, confirmation. shares compounds with PfM18AAP inh-1. inhibition, % at 5.96 µM. 2,400 tested, under 10 active. AID 2178. purified cathepsin L1, Z-Leu-Arg-MCA fluorescence;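 active means average inhibition across replicates above the hit cutoff set in the earlier primary screen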;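 further: 0% = median of test compound wells and 100% = Z-Phe-Ala-diazomethylketone 1 µM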
Target sequence (P07711 whole entry, looked up): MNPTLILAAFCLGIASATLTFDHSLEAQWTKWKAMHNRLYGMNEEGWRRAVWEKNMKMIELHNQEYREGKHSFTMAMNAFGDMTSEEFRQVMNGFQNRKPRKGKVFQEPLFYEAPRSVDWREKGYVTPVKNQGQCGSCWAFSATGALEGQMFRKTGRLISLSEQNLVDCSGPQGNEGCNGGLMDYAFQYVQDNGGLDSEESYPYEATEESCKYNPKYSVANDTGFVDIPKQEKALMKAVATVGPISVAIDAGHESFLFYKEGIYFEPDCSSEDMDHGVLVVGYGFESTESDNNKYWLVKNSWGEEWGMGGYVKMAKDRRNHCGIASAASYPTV
* marks the source's active call; other numbers are inactive results; u = inconclusive; x = no result shown. Unless noted, how the calls were made is not given here.

SMILES	PfM18AAP inh-1	PABP polyA inh	eIF4H inh	eIF4E-4G inh	MLLE-PAM2 inh	PERK inh	PfM18AAP inh-2	CTSL1 counter
C/C(=N\Nc1ccc2nncn2n1)c1ccco1	45*	4	2	-2	-8	1	19	1
CC(NC(=O)c1cc(S(=O)(=O)N(C)C)ccc1N1CCCC1)C1CC2CCC1C2 (centres undefined)	-18	-3	0	3	4	-1	x	x
COc1cc(/C=C/c2cc(C(=O)O)c3ccccc3n2)cc(OC)c1O	51*	-2	-6	-3	5	-1	18	2
Cc1ccc(N2C(=O)C3C4C=CC(CNC(=S)Nc5ccc(Cl)cc5)(O4)C3C2=O)cc1 (centres undefined)	-10	-4	2	7	27	1	x	x
Nc1c(C(=O)Nc2ccc(Cl)cc2)sc2nc(N3CCOCC3)c3c(c12)CCCC3	42*	7	-9	x	-1	x	0	0
COc1cc(C(=O)N(c2ccc(C)c(C)c2)C2C=CS(=O)(=O)C2)cc(OC)c1OC (centres undefined)	-9	3	1	3	1	0	x	x
CCOC(=O)CN1NC2(CCC(C)CC2)NC1=S (centres undefined)	43*	6	-1	4	-4	-1	-48	-3
CCOC(=O)c1sc(=S)n(-c2ccc(OC)cc2)c1N	-1	4	-1	-8	7	2	x	x
Cc1cc(C)cc(C(=O)N/N=C/c2ccoc2)c1	0	10	28	x	-16	x	x	x
NC1=NC(=O)/C(=C\c2ccc(O)c([N+](=O)[O-])c2)S1	4	-7	0	-2	27	0	x	x
COc1cc(OC)cc(-c2n[nH]c(=S)n2-c2ccc3c(c2)OCCO3)c1	1	-7	-2	-3	4	1	x	x
CCN(CCCNC(=O)C1CCC(=O)N1Cc1ccc(C)cc1)c1cccc(C)c1 (centres undefined)	54*	0	-1	-4	-8	0	-17	4
COc1cc(/C=N/Nc2nc(C)nc3c2cnn3-c2ccccc2)ccc1O	33*	-5	-10	8	2	-2	-26	0
O=C(CN1C(=O)/C(=C/c2ccco2)SC1=S)NC1CCS(=O)(=O)C1 (centres undefined)	39*	51*	74*	x	26	x	-19	5
Cc1nc(Oc2ccc(S(=O)(=O)N3CCOCC3)cc2Cl)c2c3c(sc2n1)CCCC3	-7	10	-1	18	-20	-1	x	x
O=[N+]([O-])c1ccc(N/N=C/c2ccc(O)c(O)c2O)c(S(=O)(=O)N2CCOCC2)c1	37*	30*	90	20	-14	0	-29	-7
O=C(/C(=N/N=C/c1ccc(O)c(O)c1)c1ccccc1)c1ccccc1	48*	-12	0	3	2	0	30*	3
CCOC(=O)c1cccc(NC(=O)Nc2ccc3c(c2)C(=O)OC3)c1	2	0	-3	2	-2	1	x	x
CCN(CC(=O)NC1CC1)S(=O)(=O)c1ccc(OC)cc1	-4	-2	-5	x	6	x	x	x
O=C(Nc1ccncc1)c1cc(-c2ccccn2)nc2ccccc12	15	-40	-6	-1	0	0	x	x
COc1cc(C(=S)N2CCN(c3ccccc3Cl)CC2)cc(O)c1O	54*	-3	32	28	42*	1	45*	-1
Cc1cc(C)nc(SCC(=O)Nn2cnnc2)n1	53*	-2	-14	1	-7	1	41*	-5
Cc1c(NC(=S)N/N=C/c2ccc(O)cc2)c(=O)n(-c2ccccc2)n1C	35*	1	-2	0	21	1	6	8
COc1cc(/C=N/N2CCN(Cc3ccc(C)cc3)CC2)cc(OC)c1O	47*	11	2	x	16	x	4	1
CCCOc1c(Br)cc(C2C3=C(CCCC3=O)N(C)C3=C2C(=O)CCC3)cc1OC	4	-6	u	4	36	0	x	x
SMILES	PfM18AAP inh-1	PABP polyA inh	eIF4H inh	eIF4E-4G inh	MLLE-PAM2 inh	PERK inh	PfM18AAP inh-2	CTSL1 counter
Cc1[nH]n(-c2ccccc2)c(=O)c1C=Nc1ccc2[nH]c(=O)[nH]c2c1	-10	1	8	0	8	1	x	x
CC(=O)NN1C(=O)c2ccccc2NC1c1ccccc1O (centres undefined)	42*	19	-4	x	-3	x	12	-2
O=[N+]([O-])c1cc([N+](=O)[O-])c2cccnc2c1Oc1ccccc1O	84*	-1	23	9	14	-1	60*	4
CC(=O)N1CC[n+]2c(-c3ccc(Cl)cc3)csc21	39*	-7	-1	1	13	-1	5	-10
O=C(NNc1ccc([N+](=O)[O-])cc1)c1ccco1	69*	9	3	x	-66	x	45*	4
O=C(CCSc1ccc(Cl)cc1)c1ccco1	-9	-4	-2	x	35	x	x	x
COC(=O)CCC(=O)NC(=S)Nc1sc(C)c(C)c1C(N)=O	14	0	u	-2	15	0	x	x
CC(Sc1nc(C(C)(C)C)cc(-c2ccccc2)c1C#N)C(=O)Nc1ccccc1 (centres undefined)	33*	-8	-6	-2	17	0	-18	-1
C/C(=N\NC(=O)c1cccc(N/N=C(\C)c2cc(O)ccc2O)c1)c1cc(O)ccc1O	40*	14	26	-8	18	1	42*	-3
Oc1c(C=C2N=c3ccccc3=N2)sc(=S)n1-c1ccc(F)cc1	38*	-1	48	21	-61	1	-17	2
O=C(/C=C/c1ccccc1)Nn1cnc2ccccc2c1=O	1	7	4	4	0	0	x	x
Cc1ccc2oc(=O)c(/C=C(\O)c3cccs3)nc2c1	37*	u	u	0	-2	1	29*	1
CCOc1ccc(NC(=O)CC2Nc3ccccc3NC2=O)cc1 (centres undefined)	-5	-8	-4	-2	8	0	x	x
COC(=O)C1=C(C(=O)c2ccc(C)cc2)C(c2ccc(O)c(OC)c2)n2nnnc2N1 (centres undefined)	60*	7	-3	-4	3	1	-26	-4
O=C(O)c1ccc(N/N=C2/CCCc3ccccc32)cc1	34*	2	5	11	26	1	-7	8
O=C(/C=C/c1ccccc1)Nc1ncn[nH]1	45*	6	-5	-14	-9	1	48*	-2
COc1cccc(NC(=O)c2sc3nc(N4CCOCC4)c4c(c3c2N)CCCC4)c1	50*	5	-16	x	8	x	2	-18
COc1ccc2[nH]c(=O)c(CN(Cc3nnnn3Cc3ccco3)C3CCCCC3)cc2c1	-43	38	9	-7	9	-1	x	x
Cc1cc(O)c(Oc2cc(C)cc(O)c2O)c(O)c1	50*	8	27	0	23	0	36*	-3
O=S(=O)(c1ccccc1Cl)N1CCCC(c2nc(-c3cccnc3)no2)C1 (centres undefined)	-1	-6	-2	-7	4	0	x	x
Cc1c(Cl)ccc2c(C(N)=O)cc(-c3ccccn3)nc12	3	17	31	2	-1	0	x	x
CCC(c1nnnn1Cc1ccco1)N(Cc1ccccc1OC)Cc1cc2cc(C)ccc2[nH]c1=O (centres undefined)	7	-1	-5	-7	-20	1	x	x
COc1ccc(/C=C(\C#N)c2nc3ccccc3[nH]2)cc1O	9	8	-7	x	0	x	x	x

Source: PubChem
